The results in this text go back to PubChem BioAssay (NCATS).

Experiment [1] concerns the target Arylsulfatase A (Homo sapiens) (UniProt P15289). Nature of the experiment: qHTS screen for enhancers of Arylsulfatase A (ASA1): LOPAC Validation Assay (AID 720538). The procedure, abridged: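 MLD patient fibroblasts (SV40, ASA-I179S), 1536-well; adhere 6 hrs; cpd 48h, 37 degree C, 5% CO2; pNCS 0.5mM final in lysis buffer, 14h RT; stop 1N NaOH final; fluor. Ex525/Em598.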
In general terms: In qHTS, concentration-response curves come from the screen itself.

Experiment [2] in a line: qHTS assay for small molecule agonists of retinoid X receptor alpha signaling (AID 588544; calls by dose curve;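 for activation: 0% = DMSO basal wells and 100% = reference agonist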). The settings on record: HEK293T RXRa-UAS-bla, beta-lactamase reporter, 18 h; 530 nm emission.
Experiment [3] addresses Retinoic acid receptor RXR-alpha (Homo sapiens) (UniProt P19793). Described as above.
Experiment [4] can be described thus: qHTS assay to identify small molecules that stimulate interleukin-8 (IL-8) secretion (AID 651758; active = well fitted activation curve with a large enough effect in the signal ratio; the % refers to the signal ratio; note: 0% is about no effect). The procedure, abridged: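 Secreted IL-8 measured by TR-FRET sandwich (cryptate and XL665 antibodies) from THP-1 cells exposed to compound overnight (16 hrs, 37 C).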
In experiment [5] the target is Nuclear receptor subfamily 1 group I member 2 (Rattus norvegicus) (UniProt Q9R1A7). In words: qHTS assay for small molecule activators of the rat pregnane X receptor (rPXR) signaling pathway (AID 651751; call rule not given here; note: 0% is about no effect). The settings on record: rPXR reporter cells, luciferase (One-Glo), 24 h.
Sequence of Nuclear receptor subfamily 1 group I member 2 (Rattus norvegicus) (Q9R1A7 whole entry, looked up): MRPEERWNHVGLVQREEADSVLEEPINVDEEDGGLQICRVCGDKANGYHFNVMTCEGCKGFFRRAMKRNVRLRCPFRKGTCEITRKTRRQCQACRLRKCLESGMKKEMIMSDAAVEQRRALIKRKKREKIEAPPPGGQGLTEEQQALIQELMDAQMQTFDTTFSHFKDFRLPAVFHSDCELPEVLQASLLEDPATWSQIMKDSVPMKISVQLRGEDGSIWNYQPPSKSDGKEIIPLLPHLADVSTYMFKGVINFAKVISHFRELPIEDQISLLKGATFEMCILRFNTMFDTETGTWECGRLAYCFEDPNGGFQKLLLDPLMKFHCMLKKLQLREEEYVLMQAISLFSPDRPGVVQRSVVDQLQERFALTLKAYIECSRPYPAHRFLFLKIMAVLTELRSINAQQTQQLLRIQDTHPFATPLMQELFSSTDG
Experiment [6] in a line: qHTS assay for small molecule activators of the human pregnane X receptor (PXR) signaling pathway (AID 720659; call rule not given here; note: 0% is about no effect).
The target in experiment [7] is Cytochrome P450 3A4 (Homo sapiens) (UniProt P08684). In words: qHTS Assay for Activators of Cytochrome P450 3A4 (AID 885). Note: nearly all actives have a fitted effect of over 65% in size. The method in brief:
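Human CYP3A4 (20 nM) with Luciferin-PPXE at 25 uM (its KM) in 200 mM KPO4; 10 min compound preincubation, then NADPH regeneration and 60 min reaction at RT. Luciferin read by luminescence; normalized to 57 uM ketoconazole full inhibition.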

For experiment [8], the target named is Flap endonuclease 1 (Homo sapiens) (UniProt P39748). In words: qHTS Validation Assay for the Inhibitors of Human Flap endonuclease 1 (FEN1) (AID 488816). Note: % is set by controls: 0 for no effect and ±100 for the full control effect. The procedure, abridged:
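Readings taken at 0 and 15 min after starting the reaction with 50 nM (final) substrate supplied the signal. Compounds had first sat with 10 nM FEN1 reagent for 15 min at room temperature. Values come from Hill-equation concentration-response fits.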

Experiment [9] can be described thus: Validation screen for small molecules that induce genotoxicity in human embryonic kidney (HEK293T) cells expressing luciferase-tagged ELG1 (AID 493106). Note: 0% is about no effect. The method in brief:
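HEK293T cells expressing luciferase-tagged ELG1, 2,000 cells/well, exposed to compound 16 hr at 37 °C, 5% CO2. Luciferase read after ONE-Glo, 30 min at room temperature; increased signal indicates genetic stress.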

The target of experiment [10] is ATPase family AAA domain-containing protein 5 (Homo sapiens) (UniProt Q96QE3). Nature of the experiment: Validation screen for small molecules that inhibit ELG1-dependent DNA repair in human embryonic kidney (HEK293T) cells expressing luciferase-tagged ELG1 (AID 493107). Note: potency is the fitted concentration of half-maximal effect; nearly all actives have a fitted effect of over 70% in size. The method in brief: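 HEK293T cells expressing luciferase-tagged ELG1, 2,000 per well, treated with 5-fluorouridine plus compound for 16 h at 37 C. ONE-Glo luminescence after 30 min at room temperature reports ELG1 reporter level.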

The target in experiment [11] is Ubiquitin carboxyl-terminal hydrolase 1 (Homo sapiens) (UniProt O94782). In words: Inhibitors of USP1/UAF1: Pilot qHTS (AID 504865). Note: potency is the fitted concentration of half-maximal effect; nearly all actives have a fitted effect of over 35% in size. The method in brief: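 In 50mM HEPES pH 7.8 containing 0.5mM EDTA, 1mM TCEP, 0.1 mg/ml BSA and 0.01% Tween-20, 1nM USP1/UAF1 is exposed to compound for 15 min, then Ub-Rho (150nM final) is added and fluorescence is read over time.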
Sequence of Ubiquitin carboxyl-terminal hydrolase 1 (Homo sapiens) (O94782 whole entry, looked up): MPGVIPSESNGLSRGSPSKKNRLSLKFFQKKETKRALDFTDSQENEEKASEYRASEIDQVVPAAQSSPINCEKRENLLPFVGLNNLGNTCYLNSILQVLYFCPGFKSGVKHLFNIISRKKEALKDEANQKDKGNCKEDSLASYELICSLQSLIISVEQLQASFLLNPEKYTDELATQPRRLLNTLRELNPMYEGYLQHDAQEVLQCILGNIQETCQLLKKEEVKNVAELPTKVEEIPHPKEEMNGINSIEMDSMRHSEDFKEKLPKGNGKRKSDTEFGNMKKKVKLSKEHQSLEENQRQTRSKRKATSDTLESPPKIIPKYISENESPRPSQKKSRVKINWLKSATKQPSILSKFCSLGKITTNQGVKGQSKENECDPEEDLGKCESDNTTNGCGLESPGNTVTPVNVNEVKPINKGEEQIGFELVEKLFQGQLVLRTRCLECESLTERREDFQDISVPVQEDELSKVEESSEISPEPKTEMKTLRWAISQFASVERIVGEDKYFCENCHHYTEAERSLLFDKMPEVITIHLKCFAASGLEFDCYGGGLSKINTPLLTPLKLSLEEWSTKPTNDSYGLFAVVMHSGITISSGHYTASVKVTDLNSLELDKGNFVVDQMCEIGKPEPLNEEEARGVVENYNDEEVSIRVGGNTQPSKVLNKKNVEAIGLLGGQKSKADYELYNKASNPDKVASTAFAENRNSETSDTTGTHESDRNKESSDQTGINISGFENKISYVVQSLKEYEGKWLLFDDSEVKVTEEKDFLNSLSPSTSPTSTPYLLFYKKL

Experiment [12] is described as follows: qHTS for Inhibitors of ATXN expression: Validation (AID 588378). Note: potency is the fitted concentration of half-maximal effect; nearly all actives have a fitted effect of over 75% in size. The method in brief: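 Compounds were pinned onto attached HEK293 cells carrying an ATXN2-firefly luciferase construct and incubated 24 hrs at 37 degrees C. Each well then received a fluorescent viability reagent followed by luciferase substrate for end-point luminescence.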
Experiment [13] in a line: KB-8-5-11 P-gp reporter qHTS against the NCATS DSHEA and TCM libraries (AID 1919977). Note: 0% is about no effect. The method in brief:
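KB-8-5-11, 500 cells/well, DMEM/10% FBS without colchicine; 4 h attach; cpd titrations, 72 h, 37C/5% CO2; CellTiter-Glo, 30 min RT, luminescence.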

The target of experiment [14] is Estrogen receptor (Homo sapiens) (UniProt P03372). In words: qHTS assay for small molecule antagonists of estrogen receptor alpha signaling (AID 588513; active = well fitted curve in the direction sought with a large enough effect in the signal ratio, with a control signal flat, not every such curve was filed as active; the % refers to the signal ratio; note: % is set by controls: 0 for no effect and ±100 for the full control effect). The procedure, abridged:
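Fluorescence from CCF4 substrate after 2 h at room temperature gave reporter activity; cells had been exposed to compound and 0.5nM 17-beta-estradiol for 18 h at 37 C. Hill-equation fitting yielded IC50 and maximal response.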

The target in experiment [15] is Bile acid receptor (Homo sapiens) (UniProt Q96RI1). Nature of the experiment: qHTS assay for small molecule antagonists of farnesoid X receptor signaling (AID 588526; calls by dose curve; note: % is set by controls: 0 for no effect and ±100 for the full control effect). The procedure, abridged:
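Beta-lactamase reporter antagonist mode: HEK293T FXR-UAS-bla cells, titrated compound, CDCA stimulation, 16 h 37 C, CCF4 dye 2 h RT. Data normalized to CDCA 50 uM and DMSO; Hill-fit IC50.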

The target of experiment [16] is Glucocorticoid receptor (Homo sapiens) (UniProt P04150). In words: qHTS assay for small molecule agonists of glucocorticoid receptor signaling (AID 588532; active = well fitted curve in the direction sought with a large enough effect in the signal ratio, with a control signal flat; the % refers to the signal ratio;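 note: 100% = dexamethasone at 0.1 µM and 0% = DMSO only wells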). The settings on record: HeLa MMTV-bla, beta-lactamase ratio, agonist, 18 h; stronger effect = higher value; percent of dexamethasone control, DMSO zero. The method in brief:
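Using MMTV-bla HeLa cells in medium with 1% stripped FBS and 25 mM HEPES, compounds were titrated and incubated overnight-length (18 h). Beta-lactamase cleavage of CCF4 was quantified by dual-emission fluorescence.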

Experiment [17] addresses Peroxisome proliferator-activated receptor gamma (Homo sapiens) (UniProt P37231). Nature of the experiment: qHTS assay for small molecule antagonists of peroxisome proliferator-activated receptor gamma signaling (AID 588537; active = well fitted inhibition curve with a large enough effect in the signal ratio, with a control signal flat, not every such curve was filed as active; the % refers to the signal ratio;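 note: reporter cells co-stimulated with 50 nM rosiglitazone agonist during compound treatment; % of control where 0% means no effect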). The procedure, abridged:
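Antagonist mode, beta-lactamase reporter in HEK293; charcoal/dextran FBS 1%; 3000 cells/well, 37 C 6-6.5 h; cpd titration + rosiglitazone 50 nM final, 16 h 37 C; CCF4, 2 h RT; 460/530 nm; Hill fit → IC50, efficacy.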

The target of experiment [18] is Thioredoxin reductase 1, cytoplasmic (Rattus norvegicus) (UniProt O89049). In words: qHTS Assay for Inhibitors of Mammalian Selenoprotein Thioredoxin Reductase 1 (TrxR1) (AID 488773). Note: nearly all actives have a fitted effect of over 40% in size. Note: potency is the fitted concentration of half-maximal effect. The settings on record: Potency: inhibition. The method in brief:
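Steps: enzyme (90 nM) plus NADPH (400 uM final), 5 min at ~22 deg C; compound added, 15 min; selenite (400 uM final) added; fluorescence followed for 8 min. Concentration-response curves derived from the normalized delta values.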

Experiment [19] can be described thus: qHTS for Activators of Parkin Expression: LOPAC Validation Assay (FLuc Reporter) (AID 720573). The procedure, abridged:
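Cells seeded, 24 h; compounds pinned, 7-pt dose response; 24 h at 37 C/5% CO2; volume reduced; FLuc reagent 10 min RT; luminescence read. Normalization: DMSO = 0, positive control = 100%.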

Experiment [20] in a line: qHTS Assay for Identifying Gametocytocidal Compounds (AID 743244).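 Note: % is set by controls: 0 for no effect and ±100 for the full control effect; actives lower the fluorescent signal which means gametocytes are killed.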 The settings on record: P. falciparum 3D7 stage III-V gametocytes, alamarBlue, 72 h; max response: stronger effect = lower value. The procedure, abridged:
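Using 20,000 stage III–V 3D7 gametocytes per well, compounds were incubated 72 h under 37 °C/5% CO2. Viability was then assessed by 24 h alamarBlue reduction, measured fluorometrically at 525/598 nm.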

The structures appear in SMILES notation. “And” between values parts separate entries of the source, which are not always exact repeats. Equal values may be shown once. Records with an inconclusive call do not appear. The source made the active and inactive calls. Unless noted, calls come from the whole dose curve; as a rule, active = well fitted curve in the direction sought with a large enough effect; inconclusive = small, poorly fitted or top-dose-only effect, or another doubt; inactive = no such curve, though single readings can be large; an effect the other way counts as inactive or inconclusive.

Sequence of Estrogen receptor (Homo sapiens) (P03372 whole entry, looked up): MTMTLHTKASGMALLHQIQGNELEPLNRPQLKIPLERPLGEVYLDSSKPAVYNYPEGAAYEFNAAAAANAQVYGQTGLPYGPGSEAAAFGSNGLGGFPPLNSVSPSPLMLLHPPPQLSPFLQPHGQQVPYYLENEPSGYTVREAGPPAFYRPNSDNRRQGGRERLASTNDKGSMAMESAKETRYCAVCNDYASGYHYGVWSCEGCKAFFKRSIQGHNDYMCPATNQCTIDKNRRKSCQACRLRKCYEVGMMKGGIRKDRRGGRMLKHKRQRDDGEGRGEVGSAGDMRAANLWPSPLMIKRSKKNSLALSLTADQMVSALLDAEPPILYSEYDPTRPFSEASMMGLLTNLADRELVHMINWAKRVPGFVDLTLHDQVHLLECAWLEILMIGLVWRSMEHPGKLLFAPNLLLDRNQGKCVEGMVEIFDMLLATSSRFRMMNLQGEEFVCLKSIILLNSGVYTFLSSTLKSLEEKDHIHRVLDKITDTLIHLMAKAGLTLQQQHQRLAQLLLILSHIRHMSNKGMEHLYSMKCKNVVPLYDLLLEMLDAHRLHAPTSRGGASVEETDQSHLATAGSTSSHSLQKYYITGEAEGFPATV
Sequence of Cytochrome P450 3A4 (Homo sapiens) (P08684 whole entry, looked up): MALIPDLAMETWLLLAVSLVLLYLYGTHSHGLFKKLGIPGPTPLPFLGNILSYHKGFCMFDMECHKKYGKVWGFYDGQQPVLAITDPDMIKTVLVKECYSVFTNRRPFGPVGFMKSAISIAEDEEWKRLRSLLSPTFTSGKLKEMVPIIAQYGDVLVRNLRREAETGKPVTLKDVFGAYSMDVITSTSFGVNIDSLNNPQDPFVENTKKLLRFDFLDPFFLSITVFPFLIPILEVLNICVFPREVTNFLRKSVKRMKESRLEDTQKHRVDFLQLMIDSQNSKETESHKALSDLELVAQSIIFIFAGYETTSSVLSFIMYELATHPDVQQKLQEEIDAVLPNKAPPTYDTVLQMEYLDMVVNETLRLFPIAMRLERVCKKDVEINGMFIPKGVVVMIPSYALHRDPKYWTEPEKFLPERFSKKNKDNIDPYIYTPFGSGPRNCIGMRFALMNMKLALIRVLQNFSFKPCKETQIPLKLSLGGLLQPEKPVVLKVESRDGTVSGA
Sequence of Retinoic acid receptor RXR-alpha (Homo sapiens) (P19793 whole entry, looked up): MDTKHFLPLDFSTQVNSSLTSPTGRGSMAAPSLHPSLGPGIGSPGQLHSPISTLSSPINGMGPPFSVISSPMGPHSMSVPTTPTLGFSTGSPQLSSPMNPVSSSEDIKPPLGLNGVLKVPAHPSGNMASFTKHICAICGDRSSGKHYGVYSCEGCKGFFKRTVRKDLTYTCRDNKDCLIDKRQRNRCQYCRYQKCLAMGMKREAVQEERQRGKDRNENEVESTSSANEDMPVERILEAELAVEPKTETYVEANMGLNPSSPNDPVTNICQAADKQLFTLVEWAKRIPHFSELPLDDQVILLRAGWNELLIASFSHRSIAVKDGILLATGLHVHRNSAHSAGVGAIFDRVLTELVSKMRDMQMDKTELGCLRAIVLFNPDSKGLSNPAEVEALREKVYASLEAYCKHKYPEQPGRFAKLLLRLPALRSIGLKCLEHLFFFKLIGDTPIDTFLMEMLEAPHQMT
Sequence of Bile acid receptor (Homo sapiens) (Q96RI1 whole entry, looked up): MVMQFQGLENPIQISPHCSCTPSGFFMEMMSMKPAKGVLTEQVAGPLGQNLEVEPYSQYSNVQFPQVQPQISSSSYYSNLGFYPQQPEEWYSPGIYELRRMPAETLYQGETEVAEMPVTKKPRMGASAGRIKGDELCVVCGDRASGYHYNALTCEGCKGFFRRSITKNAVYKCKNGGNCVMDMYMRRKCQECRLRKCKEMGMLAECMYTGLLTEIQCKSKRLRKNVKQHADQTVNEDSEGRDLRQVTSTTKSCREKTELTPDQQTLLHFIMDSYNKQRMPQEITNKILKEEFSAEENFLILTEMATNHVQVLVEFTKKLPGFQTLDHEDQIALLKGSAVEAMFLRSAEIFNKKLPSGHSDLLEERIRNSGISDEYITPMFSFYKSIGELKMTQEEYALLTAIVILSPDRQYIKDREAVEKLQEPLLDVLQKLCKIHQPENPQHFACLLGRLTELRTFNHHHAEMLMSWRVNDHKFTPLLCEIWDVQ
Sequence of Glucocorticoid receptor (Homo sapiens) (P04150 whole entry, looked up): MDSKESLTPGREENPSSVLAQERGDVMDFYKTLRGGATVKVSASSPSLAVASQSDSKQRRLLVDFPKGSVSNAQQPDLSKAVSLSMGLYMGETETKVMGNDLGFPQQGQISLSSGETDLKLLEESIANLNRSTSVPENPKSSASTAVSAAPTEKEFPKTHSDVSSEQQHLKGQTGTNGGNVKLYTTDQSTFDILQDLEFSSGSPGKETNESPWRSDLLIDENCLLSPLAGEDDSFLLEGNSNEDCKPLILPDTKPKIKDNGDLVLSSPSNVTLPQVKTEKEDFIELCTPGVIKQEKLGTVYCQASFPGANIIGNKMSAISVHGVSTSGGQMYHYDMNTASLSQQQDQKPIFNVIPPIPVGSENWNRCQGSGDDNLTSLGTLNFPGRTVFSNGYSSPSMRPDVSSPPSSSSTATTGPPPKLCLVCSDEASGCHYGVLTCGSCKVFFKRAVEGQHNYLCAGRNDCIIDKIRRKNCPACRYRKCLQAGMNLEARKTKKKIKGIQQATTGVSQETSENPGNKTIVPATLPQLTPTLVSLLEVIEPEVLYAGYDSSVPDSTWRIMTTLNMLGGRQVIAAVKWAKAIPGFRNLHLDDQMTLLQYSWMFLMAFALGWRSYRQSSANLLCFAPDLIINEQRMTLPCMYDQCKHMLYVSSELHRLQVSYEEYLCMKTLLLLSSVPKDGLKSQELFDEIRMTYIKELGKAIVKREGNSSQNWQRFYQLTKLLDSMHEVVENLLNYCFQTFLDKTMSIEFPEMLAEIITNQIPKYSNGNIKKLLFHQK
Sequence of Thioredoxin reductase 1, cytoplasmic (Rattus norvegicus) (O89049 whole entry, looked up): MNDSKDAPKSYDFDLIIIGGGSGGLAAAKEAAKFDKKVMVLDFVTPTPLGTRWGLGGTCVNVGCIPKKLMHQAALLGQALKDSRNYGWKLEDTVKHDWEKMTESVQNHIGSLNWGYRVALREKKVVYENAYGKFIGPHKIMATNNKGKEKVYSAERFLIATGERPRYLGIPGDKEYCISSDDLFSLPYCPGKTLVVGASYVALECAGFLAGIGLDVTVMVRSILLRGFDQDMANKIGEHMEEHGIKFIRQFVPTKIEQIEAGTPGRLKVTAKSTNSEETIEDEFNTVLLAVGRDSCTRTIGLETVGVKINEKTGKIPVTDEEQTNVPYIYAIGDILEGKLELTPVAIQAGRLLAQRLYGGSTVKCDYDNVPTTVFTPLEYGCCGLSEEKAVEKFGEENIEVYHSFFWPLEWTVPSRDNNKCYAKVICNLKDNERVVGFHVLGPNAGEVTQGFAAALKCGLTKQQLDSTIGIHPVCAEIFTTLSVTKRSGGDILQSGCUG
Sequence of Flap endonuclease 1 (Homo sapiens) (P39748 whole entry, looked up): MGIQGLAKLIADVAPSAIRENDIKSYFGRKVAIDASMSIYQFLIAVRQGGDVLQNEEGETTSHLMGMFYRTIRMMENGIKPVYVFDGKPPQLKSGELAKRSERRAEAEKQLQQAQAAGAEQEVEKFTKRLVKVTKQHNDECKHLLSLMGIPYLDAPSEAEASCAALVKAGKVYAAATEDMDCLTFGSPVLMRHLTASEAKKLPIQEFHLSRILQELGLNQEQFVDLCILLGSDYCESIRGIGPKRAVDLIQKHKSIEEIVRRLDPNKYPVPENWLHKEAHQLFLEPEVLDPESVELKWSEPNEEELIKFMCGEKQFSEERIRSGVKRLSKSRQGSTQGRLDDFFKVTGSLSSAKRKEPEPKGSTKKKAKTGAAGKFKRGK

In the case of `CC(=O)C(C)=O`, the Potency entry in experiment [1] was “inactive”.
For `CC(=O)/C=C/c1ccccc1`, the max response was -2.3% in experiment [2] and -0.846% (inactive) in [5]. The molecule was classed as inactive in experiment [3] and in experiment [6]. Moreover, the Potency entry in [4] was “inactive”.
Consider `Brc1c(Br)c(Br)c2n[nH]nc2c1Br`, for which the Potency result in experiment [7] and in [8] was “inactive” each time. The call in experiment [9] was inactive. Moreover, the Potency in experiment [10] is 25.9 µM (active); in [11], 56.2 µM (active); in [12], 28.2 µM (active).
For `C=C(C)[C@H]1CC=C(CO)CC1`, the outcome in experiment [13] was inactive.
On to `COC1=CC(=O)OC(CCc2ccc3c(c2)OCO3)C1` (configuration not stated), for which the Potency entry in experiment [7], in experiment [14], in [15], in experiment [17] and in experiment [4] was “inactive” each time. Also, the activation in experiment [16] is 3.34% (inactive).
For `c1ccc(Nc2ccc3ccccc3c2)cc1`, the Potency entry in experiment [7], in experiment [14] and in [15] was “inactive” in each case. For the same molecule, in experiment [16], the activation is -2.76% (inactive) and -2.2% (inactive).
Consider `CCOC(=O)c1ccccc1N`, for which the Potency entry in [14] and in experiment [15] was “inactive” throughout. For the same molecule, in experiment [16], the activation was 0.622% (inactive). The max response in experiment [2] is -10.9%; in [5], -1.87% (inactive). Also, the molecule was called inactive in experiment [3] and in experiment [6].
Consider `Nc1nc2[nH]c(=O)cnc2c(=O)[nH]1`, for which, in experiment [18], the Potency entry was “inactive”.
Turning to `O=c1oc(Cl)c(Cl)c2ccccc12`, the values for the Potency in experiment [18] and in experiment [11] were 7.52 µM (active) and 12.6 µM (active), respectively. Further, the molecule was classed as inactive in [19].
Regarding `C=C1C[C@@]23CC[C@H]4[C@@](C)(CCC[C@@]4(C)C(=O)OC4OC(CO)C(O)C(O)C4O)[C@@H]2CC[C@]1(OC1OC(CO)C(O)C(O)C1OC1OC(CO)C(O)C(O)C1O)C3` (some centres not stated), in [13], the molecule was classed as inactive.
As to `COc1ccc2c(c1)CCC1C2CC[C@@]2(C)C1CC[C@@H]2NCCCCCCN1C(=O)C=CC1=O` (some centres not stated), the outcome in experiment [19] was inactive. Further, in experiment [20], the max response was 27.3% (inactive).
For the molecule `c1ccc2c(c1)-c1cccc3cccc-2c13`, the Potency result in [17] is “inactive”.
Regarding `NC1C=CC=C(C(=O)O)C1` (configuration not stated), in experiment [9], the molecule was classed as inactive.
Regarding `Cn1ccnc1`, the Potency entry in experiment [8] was “inactive”.
For the molecule `CC(C)c1ccc(C=O)cc1`, the call in [13] was inactive.
For `Oc1ccccc1Cl`, the max response in experiment [2] was 8.5%; in [5], 0.452% (inactive). For the same molecule, the outcome in [3] and in experiment [6] was inactive.
For the molecule `O=C(O)CNC(=O)C(CS)Cc1ccccc1` (configuration not stated), in experiment [1], the Potency result was “inactive”. Moreover, the max response in experiment [20] was -3.2% (inactive).
